G6PDH counter: inhibits Leuconostoc G6PDH, flagging false hits in G6PDH-based assays | Purified L. mesenteroides G6PDH, diaphorase/resazurin coupled fluorescence, 45 min | inhibition, % at 5 µM | hit rate 0.12% among 200,000 | AID 1020; in the data active = inhibition above about 50%
SUMO HTRF inh: SUMOylation inhibition. HTRF SUMOylation assay, SAE1/SAE2 + UBC9, in vitro. inhibition, % at 35 µM. hit rate 0.36% among 290,000; in the data active = inhibition above about 50%, passing the limit was not always enough
PHOSPHO1 block: PHOSPHO1 (human) inhibition. hit rate 1.1% among 290,000. AID 1565. inhibition, % at 13.3 µM. recombinant PHOSPHO1, absorbance phosphatase assay; in the data active = inhibition above about 60%
HDAC3 inh: inhibitors of human histone deacetylase 3; O15379; recombinant HDAC3, fluorogenic peptide/trypsin coupled, fluorescence; hit rate 0.15% among 320,000; inhibition, % at 8.3 µM; in the data active = inhibition above about 26%, passing the limit was not always enough
Target sequence (O15379 whole entry, looked up): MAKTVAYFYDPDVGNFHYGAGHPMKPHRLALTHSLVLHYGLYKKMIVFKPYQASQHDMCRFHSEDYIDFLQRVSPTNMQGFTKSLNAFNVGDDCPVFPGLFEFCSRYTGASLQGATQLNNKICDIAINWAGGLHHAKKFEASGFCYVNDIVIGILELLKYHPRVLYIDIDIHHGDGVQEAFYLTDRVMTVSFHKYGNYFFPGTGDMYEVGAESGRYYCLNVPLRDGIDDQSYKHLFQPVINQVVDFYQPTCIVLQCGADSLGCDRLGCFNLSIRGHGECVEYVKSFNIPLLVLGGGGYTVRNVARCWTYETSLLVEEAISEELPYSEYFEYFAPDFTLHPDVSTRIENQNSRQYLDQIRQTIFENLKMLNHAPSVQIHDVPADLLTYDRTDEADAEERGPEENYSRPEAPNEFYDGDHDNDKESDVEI
p97 ATPase inh: blocks human p97 ATPase activity | recombinant p97 ATPase, Kinase-Glo ATP luminescence, 3 h | inhibition, % at 8 µM | hit rate 0.42% among 220,000 | AID 1481; in the data active = inhibition above about 15%;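 also: 0% = DMSO vehicle and 100% = wells lacking enzyme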
PfM18AAP inh: blocks P. falciparum M18 aspartyl aminopeptidase; recombinant PfM18AAP, H-Glu-NHMec fluorogenic cleavage; inhibition, % at 7.35 µM; hit rate 1.2% among 290,000; AID 1822;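 active = inhibition above the campaign mean inhibition over all tested compounds plus 3 SD, cut at about 28% in these data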;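 also: 0% = plate median of test compound wells and 100% = 2 mM ZnCl2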
The depositor's hits bear a star; · = no result shown. Rows were chosen to be rich in hits. Some 2.5% of all compounds tested hit in one or more screens of this group.

SMILES	G6PDH counter	SUMO HTRF inh	PHOSPHO1 block	HDAC3 inh	p97 ATPase inh	PfM18AAP inh
Cc1ccc(NC(=O)c2cc(-n3cnnc3)ccc2Cl)c(C)c1	19	21	-3	5	4	0
O=C(CSc1nnc(SCc2cccc3ccccc23)s1)c1ccc2c(c1)OCO2	5	-38	-125	38*	-2	-7
Oc1c(Cl)cc(Cl)c2cccnc12	30	5	2	·	-1	10
C=CCCC(=O)Nc1nc(C)c(-c2csc(Nc3cccc(OC)c3)n2)s1	4	21	104*	-3	7	2
CC(=O)N1c2ccccc2Sc2ccccc21	·	8	8	3	·	-9
O=C1c2ccccc2C(=O)N1Cc1ccc2c(c1)OCO2	2	2	-10	2	6	1
COc1ccc(NC(=O)CN(C)C(=O)c2c(-c3c(F)cccc3Cl)noc2C)cc1	·	·	·	0	·	·
O=C(OCC(=O)N1CCN(C(=O)c2ccco2)CC1)c1cc(-c2ccc(Cl)c(Cl)c2Cl)nc2ccccc12	24	-36	20	2	-2	4
CCn1c(C)c(C(C)=O)c(N2CCN(c3cccc(Cl)c3)CC2)nc1=S	15	28	76*	-14	-1	-8
CCOc1cccc2cc(C(=O)NCc3ccc(OC)cc3)c(=N)oc12	·	16	33	4	·	1
CCc1nnc(NC(=O)CSc2nnc(-c3ccccc3NC(=O)c3ccccc3)o2)s1	16	-1	68*	6	7	22
O=S(=O)(c1ccc(N2CCC(c3ccc(Cl)cc3)=N2)cc1)N(CCO)CCO	-9	41	40	9	-2	-5
CC(=O)Nc1cccc(CP(=O)(c2ccccc2)c2ccccc2)c1	·	16	36	-14	3	-6
Clc1ccccc1-c1nn2c(-c3ccncc3)nnc2s1	-8	-4	72*	7	5	-1
COc1ccc(CC(=O)NCC2CCCN(Cc3cccc(SC)c3)C2)cc1 (configuration not stated)	·	-9	61*	8	·	-3
O=C(Nc1nnc(SCC(=O)N2CCCCC2)s1)c1cccs1	-5	12	74*	3	-1	-11
O=C(NCc1ccco1)Nc1ccc2snnc2c1	1	69*	-11	-3	-2	-6
Cc1ccc(S(=O)(=O)Nc2ncccn2)cc1	·	5	41	-4	·	-7
COc1ccc(-c2nc(=S)[nH][nH]2)cc1	2	4	96*	-1	5	-37
CC(C)(C)c1nnc2sc(SC/C(O)=C(\C#N)c3nc4ccccc4[nH]3)nn2c1=O	15	11	71*	-7	3	14
COc1c(C)oc2cc(O)ccc2c1=O	-1	50*	18	-55	-5	3
CSc1ccccc1C(=O)NC1CCCC1	10	-7	70*	-3	6	4
CC(=O)Oc1ccc2oc(/C=C/N(C)C)c([N+](=O)[O-])c2c1	5	1	4	7	0	6
Cn1c(=O)[nH]c(=O)c2c1nc(N/N=C/C(Br)=C/c1ccccc1)n2CCO	·	10	8	·	7	30*
CCOC(=O)Cc1csc2nc(-c3ccccc3)nn12	·	0	25	-1	-6	-6
SMILES	G6PDH counter	SUMO HTRF inh	PHOSPHO1 block	HDAC3 inh	p97 ATPase inh	PfM18AAP inh
CCCN1CCN(C(=S)NCc2ccc(Cl)cc2)CC1	6	0	48	-1	2	-2
O=C1/C(=C/c2ccccc2F)SC(=S)N1CCC(=O)N1CCCCC1CCO (configuration not stated)	·	·	64*	8	·	5
COCCCC1CCN(C(=O)C2CCC(=O)N(Cc3cccc(F)c3)C2)CC1 (configuration not stated)	·	-12	45	0	·	4
CCn1c(NC(=O)c2ccc(F)cc2)c2ccccc2nc1=O	-19	-6	18	19	-1	-4
O=C(CN1CCN(c2ccc(O)cc2)CC1)Nc1ccc(SC(F)F)cc1	-20	0	-7	2	2	28*
CC[n+]1c(/C=C(\C)OC)sc2ccccc21	13	19	30	·	0	23
CCN(CC)c1cc(C)c2cc(NC(=O)c3ccccc3F)ccc2n1	·	6	33	6	·	1
O=[N+]([O-])c1ccc(NNC(=S)Nc2ccc(F)cc2)cc1	8	8	-38	5	-2	29*
C[C@H](NC(N)=O)C(=O)Nc1ccc2c(c1)OCO2	·	19	24	-5	10	0
CCc1ccc2nc(N(CCN(C)C)C(=O)c3ccc4ncsc4c3)sc2c1	·	21	33	10	·	2
COCCCNc1nc(=S)[nH]c2cc(OC)c(OC)cc12	2	14	82*	10	5	1
COc1ccccc1-c1nc(SCC(=O)Nc2cc(C)on2)c2c(=O)n(C)c(=O)n(C)c2n1	·	14	65*	-5	·	2
COc1ccc(OC)c(NC(=O)CSc2ncccn2)c1	16	0	76*	2	2	6
C=CCSc1nnc(NC(=O)C23CC4CC(CC(NC(C)=O)(C4)C2)C3)s1	·	18	30	0	·	2
Cc1ccccc1/C=N/Nc1nc2ccccc2c(=O)n1O	·	5	-16	·	3	31*
Fc1cccc(/C=N/Nc2ccc(Cl)nn2)c1	·	26	29	·	·	9
CC1(C)Nc2ccc(O)cc2-c2c1ssc2=S	8	53	21	1	9	15
Cc1cc(C)n(-c2ccc(Cl)c(C(=O)Nc3ccc(-c4nnc5n4CCCCC5)cc3)n2)n1	-3	-7	62*	0	0	-1
Cc1ccc(C)c(S(=O)(=O)N2CCCOC2CNC(=O)C(=O)NCc2ccccn2)c1 (configuration not stated)	·	5	51	0	·	2
O=C(CCN1CCCCC1)NNC(=S)NC(=O)c1ccc(Br)cc1	4	-15	20	·	-7	9
Cc1cc(C(=O)NC(C)C2CCCO2)no1 (configuration not stated)	7	14	60*	1	-2	0
CC(SC1=NCCN1S(=O)(=O)c1ccccc1)c1ccccc1 (configuration not stated)	·	0	61*	-6	·	2
COc1ccc(C(=O)O/N=C/c2ccc(S(=O)(=O)c3ccc(Cl)cc3)nc2)cc1	·	·	·	-8	·	·
COc1c(C(CC(C)C)OC(C)=O)ccc2c1C(=O)OCc1cc(C)cc(O)c1O2 (configuration not stated)	·	-13	13	34*	·	·
COc1ccc(CNC(=O)COC(=O)c2cc(-c3ccco3)nc3ccccc23)cc1	-1	57*	24	·	3	-12
C#CCOCCOCCOCCNc1nc(N2CCN(C(=O)CCCCCCCCCCNC(=O)[C@H](CCCCN)n3cc(C)nn3)CC2)nc(N2CCN(C(=O)CCCCCCCCCCNC(=O)[C@@H]([C@H](C)CC)n3cc(CCCCCN)nn3)CC2)n1	·	·	·	31*	·	·
CCN(CC)C(=O)CSc1nnc2sc3ccccc3n12	3	5	62*	-6	5	8
CC(=O)Nc1nc(C)c(-c2csc(Nc3ccc(O)cc3)n2)s1	-50	-21	22	2	8	28*
